HPGD block: inhibitors of human 15-hydroxyprostaglandin dehydrogenase (HPGD); P15428; Potency, µM, most hits filed as inhibitors; hit rate 4.3% among 150,000; AID 894; purified HPGD, NADH fluorescence kinetic, PGE2 substrate; active = well fitted inhibition curve with a large enough effect, not every such curve was filed as active; inconclusive = small, poorly fitted or top-dose-only effect, or another doubt; inactive = no such curve, though single readings can be large or run the other way
Target sequence (P15428 whole entry, looked up): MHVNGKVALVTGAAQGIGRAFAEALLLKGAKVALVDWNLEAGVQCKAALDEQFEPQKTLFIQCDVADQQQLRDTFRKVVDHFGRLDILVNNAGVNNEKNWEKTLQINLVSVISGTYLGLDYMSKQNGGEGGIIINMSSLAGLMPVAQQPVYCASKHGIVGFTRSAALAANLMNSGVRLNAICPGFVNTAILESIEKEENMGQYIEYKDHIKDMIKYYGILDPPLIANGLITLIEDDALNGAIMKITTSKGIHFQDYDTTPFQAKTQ
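NADH formation kinetics: reaction with 30 uM PGE2 and 1 mM NAD+ (final), 20 nM enzyme, Tris-HCl pH 8 with Tween 20, after 15 min compound preincubation at room temperature. Fluorescence change, last versus first of five reads.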
ALDH1A1 inh: blocks purified human ALDH1A1 activity | AID 1030 | Potency, µM (doses to about 75.3 µM), usual class: inhibitors | P00352 | Purified ALDH1A1, NADH fluorescence, propionaldehyde substrate | hit rate 7.3% among 220,000; active = well fitted inhibition curve with a large enough effect, not every such curve was filed as active; inconclusive = small, poorly fitted or top-dose-only effect, or another doubt; inactive = no such curve, though single readings can be large or run the other way
Target sequence (P00352 whole entry, looked up): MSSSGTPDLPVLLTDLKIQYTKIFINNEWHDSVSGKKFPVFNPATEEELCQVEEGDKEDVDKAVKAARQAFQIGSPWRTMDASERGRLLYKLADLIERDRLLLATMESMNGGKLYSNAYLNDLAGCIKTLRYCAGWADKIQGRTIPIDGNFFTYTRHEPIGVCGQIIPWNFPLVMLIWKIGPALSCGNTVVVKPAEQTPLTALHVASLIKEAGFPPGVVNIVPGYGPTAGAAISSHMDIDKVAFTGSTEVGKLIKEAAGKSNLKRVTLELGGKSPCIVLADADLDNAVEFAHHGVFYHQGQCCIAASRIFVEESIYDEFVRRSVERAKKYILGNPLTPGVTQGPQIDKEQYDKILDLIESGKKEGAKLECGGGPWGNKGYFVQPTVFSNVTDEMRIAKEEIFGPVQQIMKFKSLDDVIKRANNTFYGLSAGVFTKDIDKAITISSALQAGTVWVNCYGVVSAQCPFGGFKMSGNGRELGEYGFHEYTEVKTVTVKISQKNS
KinaseGlo FLuc: Kinase-Glo luciferase inhibition (counter-screen). Q27757. Kinase-Glo luciferase, ATP luminescence, 8 min. Potency, µM (titrated, usually from 38.3 µM), most hits filed as inhibitors. hit rate 0.28% among 200,000. AID 1379; also: nearly all actives have a fitted effect of over 60% in size
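Luminescence was the read-out, taken after 8-minute incubation at ambient temperature. Luciferase turned over luciferin with 10 uM ATP in imidazole pH 7.2 buffer containing KCl, MgCl2, Tween 20 and BSA.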
Lamin A splicing: changes lamin A minigene splicing in HeLa cells | AID 1487 | HeLa LMNA splicing GFP/RFP minigene ratio, 48 h | hit rate 0.01% among 200,000 | Potency, µM (doses to about 46.1 µM), actives largely listed as inhibitors; active = well fitted inhibition curve with a large enough effect in the signal ratio, with a control signal flat, not every such curve was filed as active; inconclusive = small, poorly fitted or top-dose-only effect, or effect the other way, or a change in a side signal; the % refers to the signal ratio
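S3 HeLa stable clones carrying a lamin A-EGFP splicing minigene plus DsRed2 were seeded at 600 cells/well in Opti-MEM with 2% FBS, pin-dosed and incubated 48 h at 37°C. Acumen cytometry (488 nm) gave the GFP/RFP total-intensity ratio.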
IMPase Li inh: membrane-permeable IMPase blocker, potentiated with lithium. hit rate 0.35% among 210,000. CHO-M1 cells, IP1 TR-FRET (IP-One), carbachol + lithium. AID 1457. Potency, µM (titrated, usually from 59.4 µM), hits mostly inhibitors;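 also: IP1 builds up when IMPase is blocked and the TR-FRET signal falls; nearly all actives have a fitted effect of over 50% in size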
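CHO cells stably expressing M1 receptor (2000/well) were cultured 16–30 h, then exposed to compounds with a small lithium addition for 30 min at 37C. IP1 was measured by TR-FRET competition; AC50 from Hill fits.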
Of the large screens only hits and unclear results are named; the others gave an inactive call; ! = a repeat was not active. An excerpt weighted towards active compounds, which were near 9% of everything screened. Unless noted, calls follow the shape of the dose curve; as a rule, active = well fitted curve in the direction sought with a large enough effect; inconclusive = small, poorly fitted or top-dose-only effect, or another doubt; inactive = no such curve, though single readings can be large; an effect the other way counts as inactive or inconclusive.

C=CCN1C(=O)/C(=C2/Sc3ccc(OC)cc3N2C)SC1=NCc1ccccc1	IMPase Li inh 2µM (no result: HPGD block, KinaseGlo FLuc, Lamin A splicing)
O=C(Nc1ccccc1)C1CCCN1/C=C/C(=O)C(F)(F)F (centres undefined)	none (no result: HPGD block, Lamin A splicing)
S=C(Nc1ccc2c(c1)OCO2)N1CCN(Cc2ccco2)CC1	Lamin A splicing inconclusive (no result: HPGD block)
Cc1ccc(COc2ccccc2C(=S)N2CCCC2)cc1	ALDH1A1 inh 25.1µM (no result: HPGD block)
COc1ccc(NC2=C(Cl)C(=O)N(c3ccccc3)C2=O)c(OC)c1	ALDH1A1 inh inconclusive (no result: HPGD block)
COc1cccc(OC)c1C(=O)Oc1ccc2c(c1)O/C(=C\c1ccncc1)C2=O	ALDH1A1 inh inconclusive, Lamin A splicing inconclusive
Cc1[nH]nc2c1C1(C(=O)Nc3ccc([N+](=O)[O-])cc31)C(C#N)=C(N)O2 (centres undefined)	none
COc1ccccc1C(=O)O/N=C(/C)c1ccc(N2C(=O)C3CCCCC3C2=O)cc1 (centres undefined)	HPGD block 25µM, ALDH1A1 inh 13µM
Cn1nnc2c(sc3nc(N4CCOCC4)c4c(c32)CCCC4)c1=O	Lamin A splicing inconclusive
COc1ccc(-c2cc3ccc(O)c(CN4CCN(CCO)CC4)c3oc2=O)cc1OC	none (no result: HPGD block, ALDH1A1 inh, KinaseGlo FLuc, IMPase Li inh)
CCCN1CN(Cc2ccccc2)CC2=C1CC(C)(C)CC2=O	ALDH1A1 inh 7.94µM
CCC(=O)Nc1ncc2c(n1)CC(c1ccco1)CC2=O (centres undefined)	ALDH1A1 inh inconclusive
O=C(Nc1ccc(Nc2ccccc2)cc1)C(Cl)(Cl)Cl	HPGD block 32µM, ALDH1A1 inh inconclusive, Lamin A splicing inconclusive
Cc1nnc(NC(=O)c2ccc3c(c2)OCO3)s1	none (no result: HPGD block, Lamin A splicing)
Cc1cc(C)nc(NN2C(=O)/C(=C/c3ccccc3)SC2=S)n1	HPGD block 35µM, ALDH1A1 inh inconclusive
CCOc1ccccc1NC(=O)N1CCCC(c2nc(-c3ccc(C)o3)no2)C1 (centres undefined)	ALDH1A1 inh inconclusive (no result: HPGD block)
O=Cc1ccc(Sc2nnc(-c3ccccc3)o2)c([N+](=O)[O-])c1	HPGD block 14.1µM, ALDH1A1 inh 7.94µM, Lamin A splicing inconclusive
O=C(c1ccc(Cl)cc1)[C@@H]1[C@@H]2C(=O)N(c3ccc(Cl)cc3)C(=O)[C@@H]2C2c3ccccc3C=NN21 (some centres undefined)	ALDH1A1 inh inconclusive
O=C(CCCOc1ccccc1)N1CCCCC1	HPGD block 4µM
Cc1ccc(-n2nc(C)c(Sc3ccccc3[N+](=O)[O-])c2N)cc1	HPGD block inconclusive, ALDH1A1 inh 10µM, Lamin A splicing inconclusive
Cc1cc2c(nc1C)CCCCN2C[C@H](C)O/N=C\[C@@H](C)[C@H](OCc1ccccc1)C(C)C	none (no result: HPGD block, KinaseGlo FLuc, Lamin A splicing, IMPase Li inh)
CCCc1nc(SCC(=O)c2ccc(F)cc2)c2ccccc2n1	ALDH1A1 inh 18µM (no result: HPGD block, Lamin A splicing)
CCc1nnc(NC(=O)CSc2nc(-c3ccc(F)cc3)cc(-c3ccccc3)c2C#N)s1	ALDH1A1 inh 10µM (no result: HPGD block, KinaseGlo FLuc, IMPase Li inh)
O=S(=O)(NCc1cc(-c2ccc(Cl)cc2)no1)c1ccccc1	none
COc1cccc(CN2CCN(Cc3cccn3-c3cccnc3)CC2CCO)c1 (centres undefined)	none (no result: HPGD block)
O=C(Nc1cccc(C(F)(F)F)c1)C1CCN(c2nnc(-n3cccc3)s2)CC1	none (no result: HPGD block, ALDH1A1 inh, KinaseGlo FLuc, IMPase Li inh)
O=C(NCC12CC3CC(CC(C3)C1)C2)c1nn2cccnc2c1Cl	HPGD block 18µM, ALDH1A1 inh 16µM
CC(C)=CCc1c(O)cc2occ(-c3ccc4c(c3)OCO4)c(=O)c2c1O	HPGD block 25µM (no result: Lamin A splicing)
O=C(O)c1cccc(NC(=O)c2cccc(S(=O)(=O)Nc3cccc(C(=O)O)c3)c2)c1	none (no result: HPGD block, ALDH1A1 inh, KinaseGlo FLuc, IMPase Li inh)
Cc1nnc(N/N=C\c2ccc(-c3ccccc3[N+](=O)[O-])o2)n1N	ALDH1A1 inh 20µM
COc1cccc(C(=O)N(Cc2ccc(N(C)C)cc2)C2CCS(=O)(=O)C2)c1 (centres undefined)	ALDH1A1 inh 14µM
O=C(O)c1cc(-c2cccnc2)nc2ccc(Br)cc12	IMPase Li inh 2.8µM (no result: HPGD block, Lamin A splicing)
Cc1cc(Cl)c(S(=O)(=O)N2CCSCC2)cc1OCC(=O)NC1CCCCC1	ALDH1A1 inh 7.9µM, Lamin A splicing inconclusive
COc1ccc(Cl)cc1NC(=S)N(CCCN1CCOCC1)Cc1cn(C)c2ccccc12	HPGD block 28.2µM
Cc1ccccc1C(=O)NN(C)c1nc2ccccc2nc1C(F)(F)F	IMPase Li inh 5.6µM
O=C(CCCN1C(=O)CSc2ncccc21)N1CCN(Cc2ccccc2)CC1	ALDH1A1 inh 22.4µM
O=C(NCc1ccco1)c1ccc(Br)s1	HPGD block 16µM, ALDH1A1 inh inconclusive
CCn1ncc(Br)c1C(=O)Nc1ccc(F)cc1F	IMPase Li inh inconclusive
N#Cc1c(-c2ccccc2)c(-c2ccccc2)n(Cc2ccco2)c1NC(=O)c1cccs1	none (no result: HPGD block, KinaseGlo FLuc, IMPase Li inh)
Cc1ccc(S(=O)(=O)Cc2ccc(C(=O)N3CCN(Cc4ccccc4)CC3)o2)cc1	ALDH1A1 inh 8.9µM
C=CCNC(=O)c1oc2ccc(S(=O)(=O)N(CC)CC)cc2c1C	HPGD block 20µM, ALDH1A1 inh 20µM
Cc1ccc(OCC(=O)N/N=C/c2ccco2)cc1	ALDH1A1 inh 28µM
CCOC(=O)CNC(=O)O[C@@H]1C(=O)c2ccc(OC)cc2O[C@H]1c1ccc2c(c1)OCO2	none (no result: Lamin A splicing)
CC(C)(C)c1ccc(-c2nnc(SCCN3C(=O)c4ccccc4C3=O)o2)cc1	HPGD block 18µM
CCCCCCn1c(CN2CCN(CCO)CC2)nc2c1c(=O)n(C)c(=O)n2C	ALDH1A1 inh 4µM
CCc1ccc(C(N)=S)cc1	none (no result: HPGD block)
COc1ccc(NS(=O)(=O)c2cccc(-c3n[nH]c(=S)n3Cc3ccccc3)c2)cc1	ALDH1A1 inh 0.45µM, Lamin A splicing inconclusive (no result: HPGD block)
CCCC(=O)c1ccc(N2CCCCCC2)c(F)c1	HPGD block 15.8µM, ALDH1A1 inh inconclusive
COCCN1C(=O)C(=O)/C(=C(/O)c2ccc(S(=O)(=O)N3CCOCC3)cc2)C1c1ccc(C(C)C)cc1 (centres undefined)	none
N#CC1=C(N)OC2=C(C(=O)CC(c3ccco3)C2)C1c1ccc(OCc2c(F)cccc2Cl)cc1 (centres undefined)	ALDH1A1 inh 8.9µM
O=C1/C(=C/c2ccco2)CCC1C1CCCC1 (centres undefined)	ALDH1A1 inh inconclusive (no result: HPGD block, Lamin A splicing)
CC1CC(C)CN(C(=O)CCNS(=O)(=O)c2ccc3c(c2)CCC(=O)N3)C1 (centres undefined)	Lamin A splicing inconclusive
Cc1cc(=O)[nH]c(S/C=C/c2ccccc2)n1	HPGD block 20µM, KinaseGlo FLuc inconclusive
O=C(CSc1ccc(Br)cc1)Nc1ccccc1Oc1ccccc1	Lamin A splicing inconclusive
Cc1cnnn1-c1cccc([N+](=O)[O-])c1	none (no result: HPGD block)
Cc1ccnc(NC(=O)c2ccc3c(c2)OCO3)c1	KinaseGlo FLuc 13µM (no result: HPGD block)
